Measured values taken from paper PMC5540273 (PLoS ONE, 2017).

Tested on: T1, AMPK-alpha2
T1 construct: gene PRKAA2
Conditions: concentration: 1 μM, replicates: in singlicate; n = 1
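Also: KINOMEscan kinase panel screen.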

SMILES	%Inh
N#Cc1ccc(Oc2ccc(Nc3ncnc4cc[nH]c34)cc2Cl)cc1	15%
Cc1cc(N2CCC(NS(=O)(=O)c3ccc(F)cc3)CC2)nc(Nc2cccc(C#N)c2)n1.O=C(O)C(F)(F)F [GSK1653537]	20%
O=C(NCCCN1CCCC1=O)c1cnc(NCc2cc(Cl)ccc2Cl)nc1NC1CCNCC1	17%
c1ccc(-c2ccc3c(-c4ccnc(Nc5ccc6c(c5)OCCO6)n4)cnn3n2)cc1 [GW818941]	25%
CNc1nccc(-c2c(-c3ccc(F)cc3)ncn2CCCN2CCOCC2)n1 [SB-222516]	9%
C[C@@H]1CCN(C(=O)CO)C[C@@H]1N(C)c1ncnc2[nH]ccc12	0%
Cn1ccc2ncnc(Oc3ccc(NC(=O)Nc4cccnc4)c(Cl)c3)c21	9%
O=C(c1ccc(-c2cc(-c3c[nH]nc3-c3ccccn3)ccn2)cc1)N1CCCC1 [GW792479]	12%
O=C(Nc1n[nH]c2nc(-c3ccco3)c(Br)cc12)c1ccc(CN2CCCC2)cc1.O=C(O)[C@H](O)[C@@H](O)C(=O)O [SB-742352]	8%
Nc1n[nH]c2nnc(-c3ccccc3)cc12 [SB-517389]	16%
Oc1ccc2ncnc(Nc3ccc(OCc4ccccc4)cc3)c2c1 [GI262866]	0%
O=C(CCO)NCCn1ccc2ncnc(Nc3ccc(Oc4cccc(C(F)(F)F)c4)c(Cl)c3)c21	0%
Nc1nc(-c2cccnc2)c(-c2ccnc3ccccc23)s1 [GW684083]	20%
COc1ccc(Nc2nccc(N3CCC(NC(=O)c4cccc(NC(C)=O)c4)C3)n2)cc1 (stereo not drawn) [GSK1379732]	0%
CC(=O)Nc1n[nH]c2ncc(-c3ccccc3)cc12 [SB-548492]	1%
COc1ccc(Nc2nccc(N3CCC(NC(=O)Nc4ccc5c(c4)OCO5)C3)n2)cc1 (stereo not drawn) [GSK1379745]	24%
CCCc1ccc(S(=O)(=O)NC2CCN(c3ccnc(Nc4ccc(OC)cc4)n3)C2)cc1 (stereo not drawn) [GSK1379737]	0%
Nc1nccc2scc(-c3ccc4c(c3)CCN4C(=O)Cc3cc(F)ccc3F)c12 [GSK2587663]	11%

SMILES	%Inh
CS(=O)(=O)CCNCc1nc(-c2ccc3ncnc(Nc4ccc(OCc5cccc(F)c5)c(Cl)c4)c3c2)cs1.Cl [GW583340]	0%
COc1ccc(NC(=O)Nc2ccc(C)c(-c3ccc(C(=O)Nc4ccncc4)cc3)c2)cc1 [GSK1398475]	0%
FC(F)(F)c1cc(Nc2nccc(-c3c(-c4ccc(Cl)cc4)nn4ncccc34)n2)ccc1Cl [GW829351]	0%
Cl.Cl.c1ccc(-c2cc3ccncc3cc2OC2CCNCC2)cc1 [GSK1122999]	22%
Nc1nc(-c2ccc3c(N)n[nH]c3c2)cc(N2CCCCC2)n1 [GSK2228768]	0%
COc1cc2c(Nc3cccc(NC(=O)c4ccccc4)c3)ncnc2cc1OCCCN1CCOCC1 [GSK223810]	12%
Clc1cccc(-c2nc(Nc3ccncc3)c3ccccc3n2)c1 [GW873004]	9%
CSc1ccc(NC2=C(c3ccccc3Cl)C(=O)NC2=O)cc1 [SB-342411]	0%
O=C(Nc1ccccc1F)NC1CCN(c2ccnc(Nc3ccc(F)cc3)n2)C1 (stereo not drawn) [GSK1379722]	21%
Cc1ccc(NC(=O)c2cccc(C#N)c2)cc1-c1ccc(C(=O)Nc2ccncc2)cc1 [GSK1398463]	15%
Nc1nc(-c2ccc3c(N)n[nH]c3c2)cc(N2CCC[C@@H](C(=O)Nc3ccccc3)C2)n1.O=C(O)C(F)(F)F.O=C(O)C(F)(F)F [GSK2288359]	26%
CCc1nc(-c2cccc(C)c2)c(-c2ccnc(NC(=O)c3ccccc3)c2)s1	1%
Cl.Fc1ccccc1COc1ccc(Nc2ncnc3ccc(-c4nnc(C(F)(F)F)o4)cc23)cc1Cl [GW424170]	0%
Clc1cc(Nc2ncnc3cc[nH]c23)ccc1OCc1ccccn1	0%
CC(C)N1CCC(n2cnc(-c3ccc(F)cc3)c2-c2ccnc(N)n2)CC1 [SB-223132]	11%
COC(=O)c1cccc(NC(=O)NCCNc2ccnc(Nc3ccc(F)cc3)n2)c1 [GSK1379883]	18%
Cc1ccc(C)c(NC(=O)NCCNc2ccnc(Nc3ccc(F)cc3)n2)c1 [GSK1379878]	0%
CCC(CC)(CC)n1cnc2c(N)ncnc21 [SKF-97620]	54%
